A selection: hits, their analogues and other compounds. The true share with any hit is near 2.8%.
POLI inh: inhibitors of human DNA polymerase iota. Q9UNA4. Pol iota fluorescent replication assay, 10 min. Potency, µM (titrated, usually from 115 µM), for the others: at the top dose activity, negative = inhibition, usual class: inhibitors. 390,000 compounds, 1% hits. AID 588590; note: potency is the fitted concentration of half-maximal effect
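Fluorescent replication assay read twice, at 0 min and 10 min after adding 50 nM (final) substrate. Enzyme (10 nM) and compounds were first incubated 15 min at room temperature; enzyme-free buffer wells were negative controls.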
Pol eta inh-1: inhibitors of human DNA polymerase eta | Q9Y253 | recombinant Pol eta, fluorescent DNA replication assay | Potency, µM (highest dose often 114 µM), for inactives: top-dose activity change, negative = inhibition, actives largely listed as inhibitors | 390,000 compounds, 1.2% hits | AID 588591; note: potency is the fitted concentration of half-maximal effect; % is set by controls: 0 for no effect and ±100 for the full control effect
Target sequence (Q9Y253 whole entry, looked up): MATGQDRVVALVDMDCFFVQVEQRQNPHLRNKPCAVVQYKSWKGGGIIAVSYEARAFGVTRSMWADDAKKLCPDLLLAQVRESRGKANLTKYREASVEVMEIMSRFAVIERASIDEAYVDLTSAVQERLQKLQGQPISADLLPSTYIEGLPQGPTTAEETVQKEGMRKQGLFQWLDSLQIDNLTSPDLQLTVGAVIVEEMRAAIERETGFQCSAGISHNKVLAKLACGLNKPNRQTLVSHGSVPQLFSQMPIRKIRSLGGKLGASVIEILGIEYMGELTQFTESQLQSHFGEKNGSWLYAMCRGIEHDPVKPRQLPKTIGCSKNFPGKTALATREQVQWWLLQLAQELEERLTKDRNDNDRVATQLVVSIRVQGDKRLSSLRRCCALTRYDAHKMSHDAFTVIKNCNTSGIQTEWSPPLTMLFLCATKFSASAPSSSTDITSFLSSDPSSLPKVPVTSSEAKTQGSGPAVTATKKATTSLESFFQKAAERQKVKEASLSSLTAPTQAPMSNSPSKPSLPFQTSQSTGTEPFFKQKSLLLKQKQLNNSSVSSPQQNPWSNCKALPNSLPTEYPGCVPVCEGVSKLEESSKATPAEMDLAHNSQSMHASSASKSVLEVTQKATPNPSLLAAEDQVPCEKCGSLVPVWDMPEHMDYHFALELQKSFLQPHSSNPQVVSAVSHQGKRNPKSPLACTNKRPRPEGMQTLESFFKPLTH
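Pol eta (10 nM) was preincubated with compounds for 15 min at room temperature, after which fluorescent replication substrate (50 nM final) was added to start the reaction. Fluorescence was read kinetically at 0 and 10 min.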
Pol kappa inh-1: DNA polymerase kappa (human) inhibition | Potency, µM (doses to about 107 µM), for inactives: top-dose activity, negative = inhibition, actives largely listed as inhibitors | 400,000 compounds, 0.53% hits | purified Pol kappa, fluorescent DNA synthesis assay, 10 min | Q9UBT6; note: potency is the fitted concentration of half-maximal effect; % is set by controls: 0 for no effect and ±100 for the full control effect
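First, compounds were pin-transferred onto 10 nM Pol kappa. After 15 min at room temperature, substrate was added to 50 nM final. Fluorescence was then measured kinetically at 0 and 10 min.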
WRN helicase inh-1: WRN helicase (human) inhibition | AID 651768 | WRN helicase unwinding, fluorescent forked duplex, kinetic | Potency, µM (top dose mostly 114 µM), for inactives: at the highest dose activity change, negative = inhibition, usual class: inhibitors | 360,000 compounds, 0.46% hits; note: potency is the fitted concentration of half-maximal effect; % is set by controls: 0 for no effect and ±100 for the full control effect; nearly all actives have a fitted effect of over 55% in size
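WRN at 20 nM final was preincubated with compound for 15 min at room temperature; reaction started with 100 nM forked duplex oligonucleotide carrying fluorophore and quencher plus 2 mM ATP (final). Unwinding followed kinetically by red fluorescence (ex 525/em 598 nm).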
PI5P4Ka inh: inhibitors of human PI5P4K alpha; P48426; PI5P4Kalpha enzyme, ADP-Glo luminescence, 60 min; stronger effect = lower value; max response, %; 330,000 compounds, 1.2% hits; AID 652105; active = max response of -50% or lower; inconclusive = between -30% and -50%; inactive = -30% or higher; note: value at the top dose of about 77 µM; % is set by controls: 0 for no effect and ±100 for the full control effect
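Single end-point luminescence (ADP-Glo) quantified ADP from PI5P4Kalpha turnover; ATP 5 microM final, 1 h at RT, 0.1% CHAPS and 0.28 mM EGTA in HEPES pH 7.4.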
Pol beta inh: DNA polymerase beta (human) inhibition; P06746; Pol beta primer extension/strand displacement, fluorescence kinetic; Potency, µM (top dose mostly 114 µM), inactives show at the top dose activity change, negative = inhibition, actives largely listed as inhibitors; 340,000 compounds, 1.3% hits; AID 485314; note: potency is the fitted concentration of half-maximal effect; % is set by controls: 0 for no effect and ±100 for the full control effect
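Enzyme-only controls used 10 nM Pol beta; buffer lacking enzyme served as negative control. Compound preincubated 15 min, then 50 nM substrate added; 0 and 10 min reads at room temperature.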
TbPGK inh: TbPGK inhibition, hit validation; shares compounds with Pol kappa inh-1; TbPGK coupled GAPDH assay, Kinase-Glo luminescence; Potency, µM (highest dose often 57.5 µM), for the others: at the highest dose activity change, negative = inhibition, hits mostly inhibitors; 500 compounds, 79% hits; AID 686980; note: potency is the fitted concentration of half-maximal effect; % is set by controls: 0 for no effect and ±100 for the full control effect; nearly all actives have a fitted effect of over 65% in size
Pol iota confirm: Confirm cherry-picked inhibitors of human polymerase iota; shares compounds with Pol kappa inh-1; Pol iota primer extension, TAMRA/BHQ fluorescence; Potency, µM, actives largely listed as inhibitors; 1,500 compounds, 77% hits; AID 720496; note: potency is the fitted concentration of half-maximal effect
Pol kappa inh-2: Pol kappa (human) inhibition, cherry-pick confirmation; shares compounds with Pol eta inh-1; purified Pol-kappa, fluorescent strand-displacement substrate; Potency, µM, hits mostly inhibitors; 920 compounds, 76% hits; AID 720501; note: potency is the fitted concentration of half-maximal effect
Pol eta inh-2: Pol eta (human) inhibition, cherry-pick confirmation | 2,600 compounds, 64% hits | Pol eta primer extension, TAMRA/BHQ fluorescence, 10 min | shares compounds with Pol eta inh-1 | Potency, µM, most hits filed as inhibitors | AID 720502; note: potency is the fitted concentration of half-maximal effect
WRN helicase inh-2: WRN helicase inhibition, cherry-pick retest; shares compounds with WRN helicase inh-1; WRN helicase DNA unwinding, fluorescence kinetic; Potency, µM (top dose mostly 57.1 µM), for inactives: at the highest dose activity, negative = inhibition, actives largely listed as inhibitors; 610 compounds, 63% hits; note: potency is the fitted concentration of half-maximal effect; nearly all actives have a fitted effect of over 65% in size
TO DNA binding: DNA binding via thiazole orange displacement | shares compounds with WRN helicase inh-1 | thiazole orange DNA binding displacement, fluorescence | Potency, µM (highest dose often 57.1 µM), for the others: at the highest dose activity change, negative = inhibition, usual class: inhibitors | 610 compounds, 10% hits | AID 720499;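 note: drop in dye fluorescence marks compound binding to DNA; potency is the fitted concentration of half-maximal effect; % is set by controls: 0 for no effect and ±100 for the full control effect; nearly all actives have a fitted effect of over 60% in size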
BLM helicase inh: blocks human BLM helicase in WRN counterscreen | Potency, µM (doses to about 57.1 µM), without a hit: top-dose activity change, negative = inhibition, actives largely listed as inhibitors | 610 compounds, 60% hits | shares compounds with WRN helicase inh-1 | Recombinant BLM helicase DNA unwinding, red fluorescence; note: potency is the fitted concentration of half-maximal effect; nearly all actives have a fitted effect of over 60% in size
ADP-Glo counter: ADP-Glo luciferase interference, PI5P4K counter-screen | shares compounds with PI5P4Ka inh | ADP-Glo detection counter-screen, luciferase luminescence, no enzyme | Potency, µM (top dose mostly 76.9 µM), inactives show at the top dose activity change, negative = inhibition, most hits filed as inhibitors | 1,100 tested, under 10 active
An asterisk follows results filed as active; ? = inconclusive; · = no result shown; [ ] = dose if it differs, or a comment. Unless noted, calls come from the whole dose curve; as a rule, active = well fitted curve in the direction sought with a large enough effect; inconclusive = small, poorly fitted or top-dose-only effect, or another doubt; inactive = no such curve, though single readings can be large; an effect the other way counts as inactive or inconclusive.

SMILES | POLI inh | Pol eta inh-1 | Pol kappa inh-1 | WRN helicase inh-1 | PI5P4Ka inh | Pol beta inh | Pol iota confirm | Pol eta inh-2 | ADP-Glo counter | others
CCCN(C(=O)c1cccc(-n2cccc2)c1)c1c(N)n(Cc2ccccc2)c(=O)[nH]c1=O | 10µM* | 11µM* | 28µM* | 50µM* | -88* | · | 30* | 43* | -8%
Cc1oc(-c2ccc(Cl)cc2)cc1-c1nn2c(-c3ccoc3C)nnc2s1 | ? | 4.5µM* | ? | ? | -65* | 3.5µM* | ? | 76* | 0%
CCn1c(SCc2nc3sc(C(=O)O)c(C)c3c(=O)[nH]2)nc2ccccc21 | 2.8µM* | 0.71µM* | 3.5µM* | 20µM* | -64* | 8.9µM* | 9.5* | 2.7* | 1% | TbPGK inh=?;WRN helicase inh-2=6.8µM*;TO DNA binding=12µM*;BLM helicase inh=19µM*
COc1ccc(Cn2c(C)nc3c(c2=O)c2nc4ccccc4nc2n3Cc2ccco2)cc1 | 3.2µM* | 8.9µM* | 35µM* | 8.4µM* | -59* | · | 13* | 30* | 1%
CCCCN(C(=O)c1cccc(-n2cccc2)c1)c1c(N)n(CCC)c(=O)[nH]c1=O | 14µM* | 16µM* | ? | 56µM* | -61* | · | 30* | 38* | 2%
CC/C(=N\NC(=O)c1nnn(-c2nonc2N)c1-c1cccc(OC)c1)c1ccc(C)cc1 | -24% | -17% | -13% | -8% | 0 | -1% | · | · | ·
COC(=O)c1ccccc1Nc1ccccc1 | 2% | -14% | -5% | 3% | · | 11% | · | · | ·
CCN(CC)CCCCCC(=O)Nc1ccccc1C(=O)Nc1ccccc1 | -31% | -19% | -22% | -15% | -19 | 33% | · | · | -4%
COc1ccc(S(=O)(=O)N2CCN(C(=O)c3cc4c(s3)CCC4)CC2)cc1 | 2.8µM* | 2.2µM* | 28µM* | 35µM* | -82* | · | 3* | 7.6* | 5% | Pol kappa inh-2=3*;WRN helicase inh-2=7.6µM*;TO DNA binding=?;BLM helicase inh=1.1µM*
COc1cc(NC(=O)C2CCN(S(=O)(=O)c3ccc4[nH]c(=O)oc4c3)CC2)cc(OC)c1 | 24% | -17% | 19% | -12% | 0 | 1% | · | · | ·
N#Cc1c(SCC(=O)Nc2nncs2)sc2c(O)cc(=O)[nH]c12 | 2µM* | 7.1µM* | 8.9µM* | 14µM* | -76* | 4µM* | 19* | 19* | 1%
Cc1ccc(-c2ccc(/C=N\NC(=O)c3cc4c(ccc5ccccc54)o3)o2)cc1[N+](=O)[O-] | 1% | ? | 0% | -16% | ? | ? | · | · | ·
CC(=O)Nc1ccc(NC(=O)Cn2c(=O)n(-c3ccc(C)cc3)c(=O)c3oc4ccccc4c32)cc1 | 34% | -14% | 5% | 5% | 4 | 27% | · | · | ·
O=C(NCc1ccco1)c1cc2ccc(O)cc2oc1=O | ? | 6.3µM* | 79µM* | ? | -81* | 16µM* | · | 76* | ? | TbPGK inh=16µM*
CCN(CC)C(=O)CC(c1cc(OC)c(OC)c(OC)c1)c1c(OC)cc(OC)c2c(-c3ccccc3)cc(=O)oc12 (stereo unspecified) | 71µM* | 40µM* | 79µM* | -11%[11.6 µM] | -56* | 40µM* | 24* | 60* | 3%
Cc1ccc(NC(=O)CN(C)C(=O)c2cc(-c3ccco3)nc3ccccc23)cc1 | 18µM* | 20µM* | 50µM* | 71µM* | -95* | · | 42* | 60* | -8%
CC(C)n1c(O)c(/C=C2\C=NN=C2c2ccccc2)sc1=S | -22% | 1% | -8% | -4% | 0 | -1% | · | · | ·
COc1cccc(NC(=O)CN(C)C(=O)c2cc(-c3ccco3)nc3ccccc23)c1 | 35µM* | ? | ? | -16%[11.6 µM] | -60* | · | 38* | 30* | -9%
CN(C)S(=O)(=O)N(CC(=O)Nc1ccc(F)c(F)c1)c1ccccc1 | -27%[58.9 µM] | ? | -20% | -11% | · | ? | · | · | ·
O=C(Cn1c(=O)n(Cc2ccc3c(c2)OCO3)c(=O)c2oc3ccccc3c21)Nc1ccccc1F | 14% | -3% | -9% | · | · | -16% | · | · | ·
O=C1ON=C(c2ccccc2)/C1=C/c1cccnc1 | -6% | -10% | -2% | 14% | 2 | 3% | · | · | ·
Cc1ccc(C)c(S(=O)(=O)Nc2ccc3oc(C)c(C(=O)O)c3c2)c1 | 14µM* | 10µM* | 79µM* | 56µM* | -95* | 8.9µM* | 34* | 27* | -6%
COc1ccc(CCNC(=O)c2cc(-c3ccco3)nc3ccccc23)cc1 | 22µM* | 8.9µM* | 79µM* | ? | -61* | · | 34* | 67* | -1%
Cc1ccc(NC(=O)CSCc2ccco2)cc1 | 60% | -11% | -13% | -6% | -2 | -1% | · | · | ·
O=C(CNC(=O)C1CCCCC1)OCC(=O)c1ccc2c(c1)CCC2 | 70% | · | -11% | · | · | · | · | · | ·

Screens from PubChem BioAssay.
